# Assays:
# [1] = target: T1, Aspartate--tRNA(Asp/Asn) ligase (Mycobacterium tuberculosis (strain ATCC 25618 / H37Rv)) (UniProt P9WFW3); assay: Assay for Asp RNA synthetase-1 from Mycobacterium tuberculosis; type: functional; set-up: scale not given: direction of the effect not stated beside the values; settings: 30 µM; further: in the data most compounds retested in dose-response had high values
# T1 sequence (whole entry): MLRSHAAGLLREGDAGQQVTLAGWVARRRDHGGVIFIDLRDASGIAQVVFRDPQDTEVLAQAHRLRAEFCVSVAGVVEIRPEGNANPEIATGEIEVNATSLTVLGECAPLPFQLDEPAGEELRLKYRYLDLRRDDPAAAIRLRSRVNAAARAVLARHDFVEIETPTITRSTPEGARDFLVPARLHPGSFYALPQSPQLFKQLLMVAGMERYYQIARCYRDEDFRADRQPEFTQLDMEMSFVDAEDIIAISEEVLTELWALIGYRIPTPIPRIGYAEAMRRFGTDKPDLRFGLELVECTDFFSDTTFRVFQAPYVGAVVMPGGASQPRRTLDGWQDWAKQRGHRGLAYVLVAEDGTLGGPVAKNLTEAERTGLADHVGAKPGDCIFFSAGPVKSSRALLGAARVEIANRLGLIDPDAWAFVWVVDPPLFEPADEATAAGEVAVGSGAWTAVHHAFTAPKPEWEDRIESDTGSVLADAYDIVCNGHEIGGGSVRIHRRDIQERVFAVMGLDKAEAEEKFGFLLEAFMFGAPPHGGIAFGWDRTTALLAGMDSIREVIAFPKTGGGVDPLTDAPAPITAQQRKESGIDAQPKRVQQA
# [2] = target: Shiga toxin 2 (Escherichia coli O157:H7) (UniProt P09385+P09386); assay: E. coli 0.157:H7 Shiga Toxin SOP - stx2 screening assay; type: functional; set-up: scale not given: direction of the effect not stated beside the values; settings: 30 µM
Structure (SMILES),Percent Effect [1],Percent Effect [2]
O=C1CC[C@H]2[C@H](CCN2C(=O)C2CCCO2)N1Cc1ccncc1 (stereo partly specified),3.48%,-64%
COCc1ccc(CNC(=O)C2=NN(c3ccccc3)C(=O)CN2)cc1,16.6%,-18.1%
CC(C)COC(C)C(=O)NCc1cc(F)cc(F)c1 (stereo unspecified),-4.79%,27.6%
O=S(=O)(CCNCc1cccc2c1OCCO2)N1CCOCC1,-2.82%,-39%
CCCOCCCNc1nccc(-c2cn(C)nc2C)n1,-3.96%,18.1%
CN(C)C(=O)CN1C(=O)CCC12CCN(Cc1ccc(F)cc1)CC2,1.43%,-5.2%
Cc1cc(F)ccc1CN1CCCC2(C1)OCCO2,-5.59%,10.5%
COc1ccc(CS(=O)(=O)CC(=O)NCc2ccccc2F)cc1F,5.03%,-1.34%
Cc1nnc(CN2CCN(CCOc3ccccc3C#N)CC2)n1C,3.6%,3.89%
COc1c(CNC(c2ccc(F)cc2)C(C)(C)C)c(C)nn1C (stereo unspecified),-1.59%,40.7%
c1cc(CNCC2OCCc3cn(CC4CCOCC4)nc32)ccn1 (stereo unspecified),4.2%,-5.21%
Cc1cnn(CC2CN(CCN3CCCC3=O)CCO2)c1 (stereo unspecified),-4.53%,8.14%
CC(=O)N1CCN(CCNS(=O)(=O)c2ccc(C)c(F)c2)CC1,-1.95%,5.72%
CN(C)S(=O)(=O)N1C[C@H](Oc2cccnc2)[C@H]2OCCC[C@H]21,2.32%,-12%
CN1N=C(C(=O)NCc2ccc3c(c2)CCCN3C)CCC1=O,-4.96%,-42.9%
Cc1noc([C@H]2CC[C@@H]3[C@@H](CCN3S(C)(=O)=O)O2)n1,2.38%,-3.33%
CC(C)(C)C(=O)NCCc1ccn(-c2ccccc2)n1,-7.82%,-32.2%
CC(CNC(=O)N1CCN(c2cnccn2)CC1)Cc1cccs1 (stereo unspecified),0.324%,-14.3%
